Laboratory results published in PubChem BioAssay (NCI).
About 83,000 compounds went through this panel and 20% of them were active in at least one assay; those are over-represented in the sample as a whole.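 In brief: 96-well plates, 48 h treatment, single concentration, percent growth endpoint.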 Unmarked numbers belong to inactive results. How the source made its calls: active means growth percent below 10; inactive means the rest.

Tested on: MDA-MB-468 breast
Assay: NCI-60 one-dose screen, 48 h (100 = growth as untreated, 0 = no growth, -100 = all killed)
Settings: 10 µM unless noted

| Structure (SMILES) | growth |
| --- | --- |
| O=CN1N=C(c2ccc(F)cc2)CC1c1cccc(Nc2ccnc3cc(C(F)(F)F)ccc23)c1 (centres undefined) | 29.2% |
| CC1(C)CC[C@]23CC[C@]4(C)[C@H](CC[C@@H]5[C@@]6(C)CCCN(CO)C(C)(C)[C@@H]6CC[C@]54C)[C@H]2[C@H]1OC3 | 84.9% |
| COC(=O)c1nc(-c2ccccc2)oc1S(=O)(=O)Cc1ccccc1 | 59.3% |
| Cc1ccc(NC(=O)/C=N/O)cc1C | 62.4% |
